Values joined by “and” are separate entries in the source; they are usually repeats but may differ in a detail not shown here. Identical values can stand only once. Records with an inconclusive call do not appear. The source holds several records for some structures; these can differ, active in one and inactive in another. Active and inactive are the calls of the source. The calls were made as follows, unless noted: active = hit-call score of the fitted dose curve at least 0.9, where 1 is the maximum; inactive = score below 0.9.
Tests used:
[1] = CCTE_Simmons_MITO_basal_resp_rate: CCTE's HepG2 Seahorse XF Respirometric Screening Assay at Basal Respiratory State, Simmons Lab (AID 2284001); settings: actives raise or lower the signal
How it was run: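 Basal-phase OCR in HepG2 cells, read at 6-min intervals across a 72-min run, with test compound injected at 125 nM–100 uM final (7 points). Fitted both directions against DMSO; three biological replicates per concentration.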

[2] = CCTE_Simmons_MITO_max_resp_rate: CCTE's HepG2 Seahorse XF Respirometric Screening Assay at Maximal Respiratory State [uncoupled], Simmons Lab (AID 2284002); settings: actives raise or lower the signal
How it was run: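 HepG2 oxygen consumption was read on a Seahorse XF96 after FCCP uncoupler injection, following test compound injection; 7 concentrations, 125 nM–100 uM final, three biological replicates. Bidirectional fitting against DMSO vehicle baseline.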

[3] = CCTE_Simmons_MITO_inhib_resp_rate: CCTE's HepG2 Seahorse XF Respirometric Screening Assay at Inhibited Respiratory State [full ETC block], Simmons Lab (AID 2284006); settings: actives raise or lower the signal
How it was run: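 This endpoint is the respiration rate remaining after rotenone/antimycin A block, in HepG2 cells on a Seahorse XF96. Chemicals spanned 125 nM–100 uM final, in three biological replicates. OCR was read every 6 minutes for 72 minutes and compared with DMSO vehicle.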

[4] = CCTE_Shafer_MEA_acute_firing_rate_mean: CCTE's Neural Acute Assay for Mean Firing Rate, Shafer Lab (AID 2284009);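 also: analyzed for loss of signal so actives lower firing rate relative to DMSO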
How it was run: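 Primary rat cortical neurons on 16-electrode MEA wells were exposed on DIV 13 or 15 to compound (0.03-40 uM). Spike counts per recording time, averaged over electrodes, were compared between 40-min baseline and 40-min post-exposure recordings as percent change.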

[5] = CCTE_Harrill_HTTr_Apoptosis_MCF7: CCTE's 6-hour Apoptosis Assessment for the High-Throughput Transcriptomics (HTTr) Platform, in MCF-7 cells cultured in DMEM + 10% fetal bovine serum, Harrill Lab (AID 2284011)
How it was run: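 MCF-7 cells in DMEM + 10% fetal bovine serum were exposed to chemicals for 6 hours over an eight-point dilution series. Caspase-3/7 activation was imaged by high content imaging with CellEvent Caspase 3/7 Green; bidirectional fitting used DMSO as baseline.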

[6] = CCTE_Harrill_HTTr_CellCount_MCF7: CCTE's Cell Proliferation Assessment for the High-Throughput Transcriptomics (HTTr) Platform, Harrill Lab (AID 2284012; active = hit-call score of the fitted dose curve at least 0.9, where 1 is the maximum;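 also: cells exposed to compound for six hours; intended direction is loss of nuclei count meaning fewer cells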)
How it was run: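 Cell count from high-content imaging of Hoechst-labeled nuclei serves as viability/growth readout. Chemicals were applied to MCF-7 cells in eight concentrations for six hours, with fitting in both directions relative to DMSO.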

[7] = CCTE_Shafer_MEA_acute_burst_number: CCTE's Neural Acute Assay for Single-Electrode Bursts, Shafer Lab (AID 2284013)
How it was run: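 Primary rat cortical neurons on 16-electrode MEA wells, DIV 13 or 15, exposed to compound (0.03-40 uM; ≥3 wells); 40-min recordings at 37 C before and after treatment. Burst count expressed as percent change from baseline, DMSO as negative control.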

[8] = CCTE_Shafer_MEA_acute_burst_duration_mean: CCTE's Neural Acute Assay for Mean Burst Duration, Shafer Lab (AID 2284014);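 also: hits are decreases in mean burst duration relative to DMSO controls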
How it was run: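 Mean burst duration was compared between a 40 min baseline and a 40 min recording in the presence of compound (0.03-40 uM, 37 C), giving percent change per well. Cultures were rat cortical neurons at DIV 13 or 15; wells needed ≥10 active electrodes.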

[9] = CCTE_Shafer_MEA_acute_burst_percentage_mean: CCTE's Neural Acute Assay for Percentage of Spikes in a Burst, Shafer Lab (AID 2284017);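 as to AC50: curve fitted for loss of signal so potency reflects decreased burst percentage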
How it was run: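 Well-level mean burst percentage from a 40-min recording after compound (0.03-40 uM) expressed as percent change from a 40-min baseline at 37C. Cultures: primary rat cortical neurons on MEA, dosed on DIV 13 or 15; fitted downward relative to DMSO.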

[10] = CCTE_Shafer_MEA_acute_burst_percentage_std: CCTE's Neural Acute Assay for Standard Deviation of Burst Percentage, Shafer Lab (AID 2284018);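 also: fitted in the negative direction so actives lower burst percentage SD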
How it was run: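 Value is percent change from baseline in the across-electrode SD of spikes-in-bursts percentage, wells with >/= 10 active electrodes. Acute 40-min exposure to 0.03-40 uM on DIV 13 or 15 rat cortical cultures, recorded at 37 C after 40-min baseline.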

[11] = CCTE_Shafer_MEA_acute_per_network_burst_spike_number_mean: CCTE's Neural Acute Assay for Average Number of Spikes in a Network Burst, Shafer Lab (AID 2284019);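 as to AC50: curve fitted for loss of signal so actives reduce spikes per network burst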
How it was run: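 Percent change from baseline in mean spikes per network burst, spikes detected at 8x rms noise. Each compound at 0.03-40 uM in at least three wells of rat cortical cultures, recorded 40 min before and 40 min during exposure.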

[12] = CCTE_Shafer_MEA_acute_per_network_burst_spike_number_std: CCTE's Neural Acute Assay for Standard Deviation of Number of Spikes in a Network Burst, Shafer Lab (AID 2284020);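 also: fitted for decrease in spike-number SD versus DMSO so actives lower it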
How it was run: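 Endpoint: percent change from 40 min baseline in standard deviation of spikes per network burst, after 40 min compound exposure (0.03-40 uM, 37 C). Cortical rat neurons on MEA at DIV 13 or 15; spikes detected at 8x rms noise, 300-5000 Hz band-pass.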

[13] = CCTE_Shafer_MEA_acute_per_network_burst_electrodes_number_mean: CCTE's Neural Acute Assay for Mean Number of Electrodes in a Network Burst, Shafer Lab (AID 2284021);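 also: curves fitted for decreases only so hits reduce electrodes per burst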
How it was run: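 Rat primary cortical neurons on 16-electrode MEA wells were recorded 40 min at baseline on DIV 13 or 15, then 40 min after compound (0.03-40 uM), at 37 C. Value is percent change per well, fitted in loss direction versus DMSO.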

[14] = CCTE_Shafer_MEA_acute_network_burst_percentage: CCTE's Neural Acute Assay for Percentage of Network Bursts, Shafer Lab (AID 2284022);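 also: curves fitted for loss so actives lower network burst percentage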
How it was run: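 Primary rat cortical neurons on 16-electrode MEA wells, treated on DIV 13 or 15 with compound (0.03-40 uM); 40-min baseline and 40-min post-exposure recordings at 37 C. Value is percent change in spikes within network bursts versus baseline, DMSO negative control.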

[15] = CCTE_Harrill_HTTr_Viability_MCF7: CCTE's 6-hour Cell Viability Assessment for the High-Throughput Transcriptomics (HTTr) Platform, in MCF-7 cells cultured in DMEM + 10% fetal bovine serum, Harrill Lab (AID 2284010)
How it was run: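 Propidium iodide exclusion, imaged by high-content analysis, gauged viability after a six-hour exposure across eight concentrations. Cells were MCF-7 grown in DMEM with 10% fetal bovine serum; fits run in both directions against DMSO.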

[16] = target: Nucleoli Translocation, AR (gene 367) (UniProt P10275); assay: UPITT_HCI_U2OS_AR_TIF2_Nucleoli_Antagonist: University of Pittsburgh U2OS Androgen Receptor-Transcriptional Intermediary Factor 2 (AR-TIF2) Antagonism High Content Imaging Assay for Nucleoli Translocation (AID 2283997; active = hit-call score of the fitted dose curve at least 0.9, where 1 is the maximum)
How it was run: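 Antagonism is read as loss of nucleolar AR-RFP signal relative to DHT, imaged in U2OS cells also carrying GFP-TIF2. Compounds screened at 20 uM final, 0.2% DMSO; primary actives retested in triplicate.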

[17] = target: Ratio of Nucleoli Translocation and Cytoplasm, AR (gene 367) (UniProt P10275); assay: UPITT_HCI_U2OS_AR_TIF2_Nucleoli_Cytoplasm_Ratio_Antagonist: University of Pittsburgh U2OS Androgen Receptor-Transcriptional Intermediary Factor 2 (AR-TIF2) Antagonism High Content Imaging Assay for Ratio of Nucleoli Translocation and Cytoplasm (AID 2283999; active = hit-call score of the fitted dose curve at least 0.9, where 1 is the maximum;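 also: antagonists lower the DHT-driven ratio of nucleolar to cytoplasmic red signal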)
How it was run: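 High-content imaging of red fluorescence ratio, nucleoli versus cytoplasm, in U2OS expressing AR-RFP and TIF2-GFP, fitted relative to DHT. Compounds tested once at 20 uM final, then 0.195 to 50 uM final in serial dilution.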

[18] = target: Ratio of Nucleoli Translocation and Cytoplasm, AR (gene 367) (UniProt P10275); assay: UPITT_HCI_U2OS_AR_TIF2_Nucleoli_Cytoplasm_Ratio_Agonist: University of Pittsburgh U2OS Androgen Receptor-Transcriptional Intermediary Factor 2 (AR-TIF2) Agonism High Content Imaging Assay for Ratio of Nucleoli Translocation and Cytoplasm (AID 2284000; active = hit-call score of the fitted dose curve at least 0.9, where 1 is the maximum;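 also: hits raise the red nucleolar to cytoplasm ratio above vehicle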)
How it was run: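 Compounds tested at 20 uM final in primary screen (0.2% DMSO) and 0.195-50 uM final in dose-response (0.5% DMSO). Imaging of human U2OS cells bearing RFP-AR and GFP-TIF2; endpoint is nucleoli/cytoplasm red signal ratio, positive direction relative to DMSO.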

[19] = target: Nucleoli Translocation, AR (gene 367) (UniProt P10275); assay: UPITT_HCI_U2OS_AR_TIF2_Nucleoli_Agonist: University of Pittsburgh U2OS Androgen Receptor-Transcriptional Intermediary Factor 2 (AR-TIF2) Agonism High Content Imaging Assay for Nucleoli Translocation (AID 2283998; active = hit-call score of the fitted dose curve at least 0.9, where 1 is the maximum)
How it was run: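 Cells express human AR fused to red fluorescent protein and TIF2 fused to GFP. Red fluorescence in the nucleolar region was quantified by high-content imaging and fitted as gain-of-signal against a DMSO baseline. Compounds were tested at 0.195 to 50 uM final (0.5% DMSO).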

Measured: AC50

Chain of Ratio of Nucleoli Translocation and Cytoplasm, AR (gene 367) (P10275 whole entry, looked up): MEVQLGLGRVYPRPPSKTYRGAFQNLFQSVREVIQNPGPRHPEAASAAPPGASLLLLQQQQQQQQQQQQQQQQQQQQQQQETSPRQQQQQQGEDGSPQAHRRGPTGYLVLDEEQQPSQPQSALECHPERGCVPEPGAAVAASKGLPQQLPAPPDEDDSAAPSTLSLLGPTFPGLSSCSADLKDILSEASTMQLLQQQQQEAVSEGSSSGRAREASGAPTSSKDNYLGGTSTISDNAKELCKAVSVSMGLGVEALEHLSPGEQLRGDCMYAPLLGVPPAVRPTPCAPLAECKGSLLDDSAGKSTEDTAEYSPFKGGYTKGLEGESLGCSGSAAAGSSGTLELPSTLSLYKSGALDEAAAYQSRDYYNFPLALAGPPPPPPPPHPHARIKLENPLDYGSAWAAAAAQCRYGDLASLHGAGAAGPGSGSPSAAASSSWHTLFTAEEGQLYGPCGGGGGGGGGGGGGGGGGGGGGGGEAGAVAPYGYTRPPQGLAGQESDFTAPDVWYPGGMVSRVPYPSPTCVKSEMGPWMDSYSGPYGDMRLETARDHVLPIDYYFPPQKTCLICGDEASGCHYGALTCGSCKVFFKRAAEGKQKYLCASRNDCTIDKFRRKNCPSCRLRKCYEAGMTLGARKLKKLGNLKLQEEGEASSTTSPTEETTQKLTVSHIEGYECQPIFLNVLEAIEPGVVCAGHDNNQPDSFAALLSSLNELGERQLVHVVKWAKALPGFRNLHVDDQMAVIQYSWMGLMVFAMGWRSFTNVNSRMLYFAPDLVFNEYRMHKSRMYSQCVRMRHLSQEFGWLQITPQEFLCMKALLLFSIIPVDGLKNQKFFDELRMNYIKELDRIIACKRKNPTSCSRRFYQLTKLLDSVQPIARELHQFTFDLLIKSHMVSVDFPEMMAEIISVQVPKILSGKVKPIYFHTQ
Chain of Nucleoli Translocation, AR (gene 367) (P10275 whole entry, looked up, the tested form may be a part): as the sequence (P10275 whole entry, looked up) above

CC1COC(Cn2cncn2)(c2ccc(Oc3ccc(Cl)cc3)cc2Cl)O1 (stereo unspecified)
inactive: [5] | [6] | [8] | [11] | [13] | [14]
active: [1] 6.1 µM | [2] 6.64 µM | [3] 6.05 µM | [4] 3.53 µM | [7] 5.26 µM | [9] 4.77 µM | [10] 36.6 µM | [12] 3.5 µM

C=CCC1=C(C)C(OC(=O)C2C(C=C(C)C)C2(C)C)CC1=O (stereo unspecified)
active: [1] 34.7 µM and 46.9 µM | [2] 36.2 µM and 53.5 µM | [3] 26 µM and 42.3 µM | [9] 6.49 µM and 2.93 µM | [12] 0.727 µM | [14] 7.43 µM and 1.34 µM
inactive: [4] | [15] | [5] | [7] | [8] | [10] | [11] | [12] | [13]

CCOC(=O)CC(SP(=S)(OC)OC)C(=O)OCC (stereo unspecified)
active: [16] 50 µM | [17] 69.2 µM
inactive: [18] | [5] | [6]

CS/C(C)=N/OC(=O)N(C)SN(C)C(=O)O/N=C(\C)SC
inactive: [4] | [5] | [6] | [7] | [8] | [10] | [14]
active: [16] 21.7 µM | [19] 70.8 µM | [17] 13.8 µM | [18] 84.1 µM | [9] 25.5 µM | [11] 20 µM | [12] 25.3 µM | [13] 20 µM

N#Cc1cc(Br)c(O)c(Br)c1
inactive: [16] | [18] | [2] | [3] | [5] | [6]
active: [1] 9.69 µM

Cc1cc(Cl)ccc1OCC(=O)O
inactive: [19] | [17] | [18] | [15] | [5]

CC1=C(C(=O)Nc2ccccc2)SCCO1
inactive: [16] | [2] | [3] | [5] | [6]

CON(C)C(=O)Nc1ccc(Cl)c(Cl)c1
active: [1] 26.8 µM | [9] 8.54 µM | [10] 0.649 µM
not listed: [6] | [15] | [16] | [17] | [18] | [19]
inactive: all other assays above

N#CC(CCc1ccc(Cl)cc1)(Cn1cncn1)c1ccccc1 (stereo unspecified)
not listed: [15]
inactive: all other assays above

C#CCOS(=O)OC1CCCCC1Oc1ccc(C(C)(C)C)cc1 (stereo unspecified)
active: [1] 15.5 µM | [2] 11.3 µM | [4] 9.48 µM | [9] 32 µM | [10] 34.6 µM
not listed: [15] | [16] | [17] | [18] | [19]
inactive: all other assays above

— PubChem BioAssay (EPA / NIEHS)
